In PubChem BioAssay (NCI):
About 83,000 compounds went through this panel and 20% of them were active in at least one assay; those are over-represented in the sample as a whole.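 Results are percent growth after 48 hours of single-concentration exposure. 100 means growth as in untreated cells, lower positive values show inhibition; negative values down to -100 show cell death.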 Active and inactive are the calls of the source. The calls were made as follows: active = growth percent below 10; inactive = the rest.

Test system: SK-MEL-2 melanoma
Test: NCI-60 one-dose screen, 48 h (100 = growth as untreated, 0 = no growth, -100 = all killed)
Conditions: 10 µM unless noted

Row | Structure (SMILES) | growth
1 | Cn1cc(-c2csc(-c3c[nH]c4ncccc34)n2)c2cc(F)cnc21 | 89.7% (inactive)
2 | O=C(C(=O)N1CCOCC1)c1ccc(OC2OC(CO)C(O)C(O)C2O)cc1 (stereo not given) | 96.2% (inactive)
3 | ClC1C2CC(c3ccccc32)C1Cl (stereo not given) | 104% (inactive)
4 | CN(C)c1nc(N)nc(Cn2c(-c3nonc3N)nc3ccccc32)n1 | 90.5% (inactive)
5 | Cc1nn(-c2ccc(Cl)cc2)c2nc3c(nc12)c(=O)oc1ccccc13 | 107% (inactive)
6 | Cn1cc(-c2nc(-c3c[nH]c4ncc(F)cc34)cs2)c2cccnc21 | 120% (inactive)
7 | Cc1ccc(C(O)C2=CC(=O)c3ccccc3C2=O)cc1 (stereo not given) | 116% (inactive)
8 | NC(N)=N/N=C(/c1ccccc1)c1ccc(Cl)cc1 | 118% (inactive)
9 | O=C(C(=O)N1CCCCC1)c1ccc(OC2OC(CO)C(O)C(O)C2O)cc1 (stereo not given) | 99.4% (inactive)
10 | COc1cc2c(cc1OC)C1CCN3C(=O)CCC3N1CC2 (stereo not given) | 119% (inactive)
11 | NNC(=O)C1CC2c3ccccc3C1c1ccccc12 (stereo not given) | 109% (inactive)
12 | Nc1nc(Cl)c2[nH]cnc2n1 | 85.4% (inactive)
13 | O=C(Nc1ccccc1Cl)c1cnc2ccc(C3CCNCC3)cn12 | 92.4% (inactive)
14 | CC(C)[C@]12O[C@H]1[C@@H]1O[C@]13[C@]1(O[C@H]1C[C@H]1C4=C(CC[C@@]13C)C(=O)OC4)[C@@H]2OC(=O)CN(C)C | -60% (active)
15 | O=NC1CC=CCC1c1ccccc1 (stereo not given) | 108% (inactive)
16 | O=C1C2C3C=CC(O3)C2C(=O)N1Nc1ccccc1 (stereo not given) | 133% (inactive)
17 | COc1ccc(-c2c3c(nn2-c2ccc(N)cc2)CCc2cnoc2-3)cc1OC | 101% (inactive)
18 | Cn1c(N)c(N=O)c(=O)[nH]c1=O | 97.8% (inactive)

Row | Structure (SMILES) | growth
19 | O=C(CSCC(=O)N/N=C/c1ccccc1O)N/N=C\c1ccccc1O | 16.7% (inactive)
20 | Oc1ccc(Cc2ccc(O)c(C3CC(c4ccc(Cl)cc4)=NN3)c2)cc1C1CC(c2ccc(Cl)cc2)=NN1 (stereo not given) | -10.8% (active)
21 | CSc1nc2c(c(=O)n1C)C(c1ccccc1)C1=C(N2)/C(=C/c2ccccc2)CCC1 (stereo not given) | 29.5% (inactive)
22 | CC(C)[C@H]1CC[C@H]2[C@@H](CC[C@H]3[C@](C)(CN)CCC[C@]23C)C1 | 80.3% (inactive)
23 | COc1ccc(OC)c(/C=C/c2nc(=S)n(-c3ccc(Cl)cc3)[nH]2)c1 | 71.2% (inactive)
24 | CC1SC(c2c(Cl)cccc2Cl)N(NC(=O)c2[nH]c3ccc(F)cc3c2-c2ccccc2)C1=O (stereo not given) | 72% (inactive)
25 | COc1ccc(COC(C)=O)cc1 | 113% (inactive)
26 | Clc1ccc(-n2cnc3c(Cl)ncnc32)cc1Cl | 89.7% (inactive)
27 | COc1ccc2[nH]cc(/C=C3/C(=O)Nc4ccc(F)cc43)c2c1 | 91.7% (inactive)
28 | O=C(CSc1nc2c(n1Nc1ccccc1)-c1ccccc1SC2)Nc1nc(-c2ccc(Cl)cc2)cs1 | 111% (inactive)
29 | COc1cc(C2NC(c3ccc(Cl)cc3)C(C)C(=NC(=O)c3cnccn3)C2C)cc(OC)c1OC (stereo not given) | 97.3% (inactive)
30 | O=C(c1ccccc1)c1ccccc1Cl | 100% (inactive)
31 | Nc1nonc1-c1nc2ccccc2n1CC(=O)Nc1ccc2c(c1)COC2=O | 89.4% (inactive)
32 | Cn1cc(-c2csc(-c3cn(C)c4ncccc34)n2)c2cc(Br)cnc21 | 111% (inactive)
33 | CC(c1cc(Cl)ccc1O)c1cc(Cl)ccc1O | -16.8% (active)
34 | O=C1c2nsnc2C(=O)c2c(F)c(F)c(F)c(F)c21 | -75.4% (active)
35 | COc1ccc(C2=NNC(c3cc(Cc4ccc(O)c(C5CC(c6ccc(OC)cc6)=NN5)c4)ccc3O)C2)cc1 (stereo not given) | 20.1% (inactive)
